{"source": "ChEMBL document CHEMBL3988442", "about": "“University of Dundee, Small-Polar-MMV Screening Library” (2021)"}
{"molecular_target": "T1, Aspartate--tRNA(Asp/Asn) ligase (Mycobacterium tuberculosis (strain ATCC 25618 / H37Rv)) (UniProt P9WFW3)", "T1 sequence (whole entry)": "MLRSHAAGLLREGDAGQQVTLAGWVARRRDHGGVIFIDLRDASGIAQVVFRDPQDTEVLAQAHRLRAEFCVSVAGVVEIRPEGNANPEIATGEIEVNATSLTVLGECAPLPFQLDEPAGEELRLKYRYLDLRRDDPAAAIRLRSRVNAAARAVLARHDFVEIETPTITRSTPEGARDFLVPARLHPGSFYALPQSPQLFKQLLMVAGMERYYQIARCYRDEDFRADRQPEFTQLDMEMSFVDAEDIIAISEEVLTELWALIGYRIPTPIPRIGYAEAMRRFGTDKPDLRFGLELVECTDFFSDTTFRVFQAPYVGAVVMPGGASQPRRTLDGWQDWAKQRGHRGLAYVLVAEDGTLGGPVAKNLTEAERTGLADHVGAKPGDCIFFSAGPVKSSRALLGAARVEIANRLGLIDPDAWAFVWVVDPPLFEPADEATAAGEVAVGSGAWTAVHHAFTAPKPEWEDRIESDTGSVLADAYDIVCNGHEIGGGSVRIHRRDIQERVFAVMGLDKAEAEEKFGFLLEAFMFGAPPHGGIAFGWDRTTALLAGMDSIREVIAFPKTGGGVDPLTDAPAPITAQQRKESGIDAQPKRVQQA", "assay": "Assay for Asp RNA synthetase-1 from Mycobacterium tuberculosis", "type": "functional", "set-up": "scale not given: in the data most compounds retested in dose-response had high values", "settings": "30 µM", "units": {"Percent Effect": "%"}}
{"molecule": "COc1cccc(S(=O)(=O)NC(=O)COC2CCCC2)c1", "Percent Effect": 2.03}
{"molecule": "CCc1cc(NCC(O)CN2CCCCC2)n2ncnc2n1", "note": "(stereo not given)", "Percent Effect": 8.06}
{"molecule": "O=C(NCCc1ccc(Cl)s1)NCc1nnc2n1CCC2", "Percent Effect": 2.25}
{"molecule": "Cc1noc(C(C)N2CCN(CCC(=O)N3CCCCC3)CC2)n1", "note": "(stereo not given)", "Percent Effect": -2.64}
{"molecule": "COc1cccc(CN2CCN(c3ccc4nncn4n3)C(C)C2)c1", "note": "(stereo not given)", "Percent Effect": -3.34}
{"molecule": "CC(C)=CCN1CCC(c2nccn2Cc2cscn2)CC1", "Percent Effect": -3.28}
{"molecule": "Nc1nccc(N2CCC(Cc3ccccc3Cl)(C(=O)O)CC2)n1", "Percent Effect": -0.368}
{"molecule": "N#Cc1ccc(OC2CCN(C(=O)c3ccc4c(c3)OCO4)CC2)nc1", "Percent Effect": -8.83}
{"molecule": "COc1cc(C(=O)N(Cc2ccc(F)cc2)C2CC2)cc2c1OCCO2", "Percent Effect": 9.07}
{"molecule": "CN1CCC(c2nnc(CN3CCC(O)CC3)n2C)CC1", "Percent Effect": 10.8}
{"molecule": "CCS(=O)(=O)N1C[C@H]2C[C@H](C(=O)N(C)C)[C@@H](C1)O2", "Percent Effect": 3.87}
{"molecule": "Cn1c(CN2CCN(CC3CC3)CC2)nnc1C1CCC1", "Percent Effect": 8.05}
{"molecule": "Cc1nc(CN2CCCC(CCc3ccc(F)cc3F)C2)c[nH]1", "note": "(stereo not given)", "Percent Effect": -7.38}
{"molecule": "O=C(NCC1COCc2c(-c3cccnc3)nnn2C1)c1cccs1", "note": "(stereo not given)", "Percent Effect": 9.59}
{"molecule": "COCCO[C@@H]1CCN(Cc2csc(C)n2)[C@H]1Cc1ccccc1", "Percent Effect": 3.03}
{"molecule": "CC(=O)N1CCCN(C(=O)NCCc2ccc(Cl)s2)CC1", "Percent Effect": -3.04}
{"molecule": "CC(C)c1nc(CN(C)C2CCN(CCNS(C)(=O)=O)C2)no1", "note": "(stereo not given)", "Percent Effect": 0.0463}
{"molecule": "CCc1nnc2n1CCN(C(=O)c1cnc3ccccc3n1)C2", "Percent Effect": -4.57}
{"molecule": "CN(C)c1ccc(CN(CCCn2ccnc2)Cc2c[nH]cn2)cc1", "Percent Effect": 0.194}
{"molecule": "Cc1c[nH]nc1C1CCCCN1C(=O)Cn1cc(Cl)cn1", "note": "(stereo not given)", "Percent Effect": 4.25}
